Eight molecules from PubChem BioAssay (NCATS) can be followed below.

A short description of assay [1]: Cell Viability - Jurkat (AID 426;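 active = dose-dependent loss of cell ATP signal giving a full or clear fitted curve, ranked by lower potency value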;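 also: potency is read from the fitted curve at half-maximal effect; cells exposed to compound for 40 hours at 37 °C before ATP read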). Conditions: qHTS. The method in brief:
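Cytotoxicity taken as drop in cellular ATP (CellTiter-Glo luminescence, 20 min room temperature) after 40 hr, 37C treatment of 5000 Jurkat Clone E6-1 cells per well; concentration-response fitted with Hill equation for AC50.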
A general note: In qHTS, concentration-response curves come from the screen itself.

In assay [2] the target is Cytochrome P450 3A4 (Homo sapiens) (UniProt P08684). The assay can be described thus: qHTS Assay for Inhibitors and Substrates of Cytochrome P450 3A4 (AID 884). Also: nearly all actives have a fitted effect of over 50% in size. Also: potency is read from the fitted curve at half-maximal effect. The settings on record: recombinant CYP3A4, Luciferin-PPXE luminescence; series mostly up to 57.1 µM. The method in brief:
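Luminescent readout of luciferin produced by CYP3A4 (20 nM) dealkylation of Luciferin-PPXE, 25 uM (its KM). NADPH-driven reaction ran 60 min at RT after 10 min compound preincubation; data scaled to 57 uM ketoconazole as 100% inhibition.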

Assay [3] is described as follows: Cell Viability - LYMP2-001 (AID 921). Also: nearly all actives have a fitted effect of over 70% in size. Also: potency is read from the fitted curve at half-maximal effect. Conditions: LYMP2-001 lymphoblastoid cell viability; series mostly up to 92.2 µM. The method in brief: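 A lymphoblastoid cell line of human origin was treated with library compounds across a concentration series for 24 hours, and viable cell number was estimated from ATP-driven luciferase light output. Hill modeling gave AC50.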

A short description of assay [4]: Cell Viability - LYMP2-013 (AID 970). Also: nearly all actives have a fitted effect of over 55% in size. Also: potency is read from the fitted curve at half-maximal effect. Conditions: LYMP2-013 lymphoblastoid cells viability; series mostly up to 92.2 µM. The method in brief: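 qHTS cytotoxicity: ATP-dependent luminescence (CellTiter-Glo, 30 min room temperature) read after 24 h compound exposure at 37 C of 2500 LYMP2-013 lymphoblastoid cells per well. Concentration-response fitted with Hill equation to give AC50.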

A short description of assay [5]: Cell Viability - LYMP2-006 (AID 978). Also: nearly all actives have a fitted effect of over 60% in size. Also: potency is read from the fitted curve at half-maximal effect. Conditions: LYMP2-006 lymphoblastoid cell viability, qHTS; series mostly up to 92.2 µM. The method in brief:
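In this cytotoxicity screen, the human lymphoblastoid line grew in complete medium with test compounds for 24 hr at 37 C. Cellular ATP served as the viability signal.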

Assay [6] in a line: Cell Viability - LYMP2-008 (AID 980). Also: nearly all actives have a fitted effect of over 60% in size. Also: potency is read from the fitted curve at half-maximal effect. The settings on record: LYMP2-008 lymphoblastoid cell viability, qHTS; series mostly up to 92.2 µM. The method in brief:
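Cytotoxicity determined from ATP-dependent luciferase luminescence (CellTiter-Glo) following 24 h compound exposure of human lymphoblastoid LYMP2-008 cells at 37 C. Concentration-response data fitted to the Hill equation to give AC50.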

The nature of assay [7]: Cell Viability - LYMP2-010 (AID 981). Also: nearly all actives have a fitted effect of over 55% in size. Also: potency is read from the fitted curve at half-maximal effect. The settings on record: LYMP2-010 lymphoblastoid cell viability, qHTS; series mostly up to 92.2 µM. The method in brief: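 CellTiter-Glo ATP luminescence measured cytotoxicity after 24 h compound exposure at 37 C. LYMP2-010 cells were seeded at 2500/well, with tetraoctylammonium bromide as control; concentration-response curves gave AC50 values by the Hill equation.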

Assay [8] can be described thus: Cell Viability - LYMP2-016 (AID 984). Also: nearly all actives have a fitted effect of over 55% in size. Also: potency is read from the fitted curve at half-maximal effect. The settings on record: LYMP2-016 lymphoblastoid cell viability, qHTS; series mostly up to 92.2 µM. The method in brief: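 Concentration-dependent ATP depletion measured in LYMP2-016 lymphoblastoid cells, 24 h, 37 C; luciferase-based luminescent detection; Hill-equation AC50.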
The nature of assay [9]: Cell Viability - LYMP2-018 (AID 985). Also: nearly all actives have a fitted effect of over 50% in size. Also: potency is read from the fitted curve at half-maximal effect. Conditions: LYMP2-018 lymphoblastoid cells, viability (qHTS); series mostly up to 92.2 µM. The method in brief: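 Viability read as CellTiter-Glo luminescence (cellular ATP) after 24 hr compound exposure at 37 C of 2500 LYMP2-018 lymphoblastoid cells/well, pre-plated 5 hr. Hill-equation modelling gave AC50.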
Assay [10] can be described thus: Cell Viability - LYMP2-020 (AID 986). Also: nearly all actives have a fitted effect of over 55% in size. Also: potency is read from the fitted curve at half-maximal effect. Conditions: series mostly up to 92.2 µM. The method in brief:
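Cytotoxicity in qHTS format: luminescent ATP readout from CellTiter-Glo after 24 h compound exposure at 37 C in complete medium. LYMP2-020 lymphoblastoid cells were seeded at 2500/well; concentration-response data fitted to the Hill equation for AC50.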

Assay [11] can be described thus: Cell Viability - LYMP2-022 (AID 987). Also: nearly all actives have a fitted effect of over 55% in size. Also: potency is read from the fitted curve at half-maximal effect. The settings on record: LYMP2-022 lymphoblastoid cell viability; series mostly up to 92.2 µM. The method in brief: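 Cytotoxicity read as decreased cellular ATP (CellTiter-Glo luminescence, 30 min room temperature) after 24 hours compound exposure of 2500 lymphoblastoid LYMP2-022 cells/well at 37 C. Concentration-response data fitted with standard Hill equation for AC50.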

Assay [12] can be described thus: Cell Viability - LYMP2-024 (AID 988). Also: nearly all actives have a fitted effect of over 60% in size. Also: potency is read from the fitted curve at half-maximal effect. The settings on record: LYMP2-024 lymphoblastoid cell viability; series mostly up to 92.2 µM. The method in brief: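 Cytotoxicity was taken as a decrease in ATP (CellTiter-Glo luminescence) after 24 hr compound exposure at 37 C of LYMP2-024 lymphoblastoid cells, 2500 cells/well. Concentration-response data were fitted to the Hill equation to give AC50.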

Assay [13] in a line: Cell Viability - LYMP1-002 - Assay at 40 hr (AID 994). Also: nearly all actives have a fitted effect of over 60% in size. Also: potency is read from the fitted curve at half-maximal effect. The settings on record: LYMP1-002 lymphoblastoid cell viability; series mostly up to 92.2 µM. The method in brief:
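Cytotoxicity was read as loss of cellular ATP (CellTiter-Glo luminescence) after 40 hr compound exposure at 37 C of 2500 LYMP1-002 lymphoblastoid cells per well. Concentration-response data were fitted with the standard Hill equation to give AC50.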

Assay [14] has as its target Thyroid hormone receptor beta (Homo sapiens) (UniProt P10828). Put plainly: qHTS assay for small molecule agonists of thyroid hormone receptor beta signaling (AID 588545; calls by dose curve). The settings on record: TR-UAS-bla GripTite HEK 293, beta-lactamase ratio, agonist mode, 18 h, percent of T3 response, DMSO as zero; series mostly up to 76.7 µM. The method in brief: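 In this cell-based screen, titrated compounds act on HEK 293 cells held in medium with 2% charcoal/dextran FBS, NEAA and pyruvate for 18 hrs at 37 C. Responses are expressed relative to T3 (10 nM) as 100% and basal DMSO as 0%.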

Assay [15] deals with Retinoic acid receptor RXR-alpha (Homo sapiens) (UniProt P19793). Put plainly: qHTS assay for small molecule antagonists of retinoid X receptor alpha signaling (AID 588546; active = well fitted inhibition curve with a large enough effect in the signal ratio, with a control signal flat, not every such curve was filed as active; the % refers to the signal ratio; also: potency is read from the fitted curve at half-maximal effect;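 as to max response: cells stimulated with 9-cis-retinoic acid as agonist; % is scaled to controls: 0 for no effect and ±100 for the full control effect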). The settings on record: HEK293T RXRa-UAS-bla, beta-lactamase ratio, antagonist mode. The method in brief:
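Beta-lactamase reporter inhibition, read as CCF4 fluorescence ratio (ex 405, em 460/530 nm) after 2 h at RT. HEK293T UAS-bla cells, 2500/well, were stimulated with 9-cis-RA at 500 or 100 nM final alongside test compound for 18 h at 37 C.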

The target in assay [16] is Thyroid hormone receptor beta (Homo sapiens) (UniProt P10828). Put plainly: qHTS assay for small molecule antagonists of thyroid hormone receptor beta signaling (AID 588547; active = well fitted inhibition curve with a large enough effect in the signal ratio, with a control signal flat, not every such curve was filed as active; the % refers to the signal ratio;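 also: cells stimulated with 0.4 nM T3 agonist during compound exposure; % is scaled to controls: 0 for no effect and ±100 for the full control effect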). Conditions: TR-UAS-bla HEK293, beta-lactamase ratio, antagonist mode, 18 h. The method in brief:
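TR-UAS-bla GripTite HEK293 cells in 2% charcoal/dextran FBS medium; compounds 0.59 nM to 92 uM with T3 at 0.4nM final, 18 h at 37 C. Beta-lactamase read by CCF4 fluorescence (460/530 nm); Hill fits gave IC50 and efficacy.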

In assay [17] the target is Nuclear receptor subfamily 1 group I member 2 (Rattus norvegicus) (UniProt Q9R1A7). The assay can be described thus: qHTS assay for small molecule activators of the rat pregnane X receptor (rPXR) signaling pathway (AID 651751; call rule not given here; also: 0% is about no effect). The settings on record: rPXR reporter cells, luciferase (One-Glo), 24 h.
Chain of Nuclear receptor subfamily 1 group I member 2 (Rattus norvegicus) (Q9R1A7 whole entry, looked up): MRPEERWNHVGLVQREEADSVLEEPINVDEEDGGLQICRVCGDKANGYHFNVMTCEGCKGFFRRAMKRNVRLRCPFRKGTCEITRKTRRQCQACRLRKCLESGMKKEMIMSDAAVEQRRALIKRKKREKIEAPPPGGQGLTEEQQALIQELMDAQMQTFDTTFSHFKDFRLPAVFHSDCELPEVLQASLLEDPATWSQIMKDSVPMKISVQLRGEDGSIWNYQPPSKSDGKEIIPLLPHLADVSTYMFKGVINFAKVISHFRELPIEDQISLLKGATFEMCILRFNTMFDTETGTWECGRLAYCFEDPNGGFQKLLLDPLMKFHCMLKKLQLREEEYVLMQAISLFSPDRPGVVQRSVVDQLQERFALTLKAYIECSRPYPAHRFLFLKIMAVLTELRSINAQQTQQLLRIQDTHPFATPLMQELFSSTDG
The nature of assay [18]: MultiTox-Fluor Cytotoxicity Assay - LYMP1-002 - Dead Cells (AID 960). Also: nearly all actives have a fitted effect of over 60% in size. Also: potency is read from the fitted curve at half-maximal effect. The settings on record: LYMP1-002 lymphoblastoid cells, dead-cell protease fluorescence; series mostly up to 46.1 µM. The method in brief:
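Dead-cell fluorescence (Ex/Em 485/520) after 16 h compound exposure at 37 C of LYMP1-002 lymphoblastoid cells in complete medium; AC50 by Hill equation, with data scaled between DMSO and 15 uM tetraoctylammonium bromide.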

The nature of assay [19]: Cell Viability - LYMP1-003 - Assay at 40 hr (AID 964). Also: nearly all actives have a fitted effect of over 60% in size. Also: potency is read from the fitted curve at half-maximal effect. Conditions: LYMP1-003 lymphoblastoid viability; series mostly up to 92.2 µM. The method in brief: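 Viability is taken as cellular ATP, read by CellTiter-Glo luminescence after 40 h of compound exposure at 37 C. Cells: human lymphoblastoid line LYMP1-003 at 2500/well; AC50 values derived by Hill-equation fitting of concentration-response data.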

Assay [20] can be described thus: qHTS assay for small molecule activators of the nuclear factor-kappa B (NF-kB) signaling pathway (AID 651749; active = well fitted activation curve with a large enough effect in the signal ratio; the % refers to the signal ratio; also: % of control where 0% means no effect). The settings on record: NF-kB-bla ME-180 cells, beta-lactamase FRET ratio, 16 h; stronger effect = higher value. The method in brief: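 In this qHTS format, compounds acting as activators increase NF-kB-driven beta-lactamase in ME-180 cells, measured as disrupted FRET after 16 hr exposure at 37C and 5% CO2.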

Values joined by “and” are separate entries in the source; they are usually repeats but may differ in a detail not shown here. Equal entries are not always repeated. Unmarked numbers belong to inactive results. Records with an inconclusive call do not appear. Active and inactive are the calls of the source. Unless noted, calls follow the shape of the dose curve; as a rule, active = well fitted curve in the direction sought with a large enough effect; inconclusive = small, poorly fitted or top-dose-only effect, or another doubt; inactive = no such curve, though single readings can be large; an effect the other way counts as inactive or inconclusive. Some results are limits rather than exact numbers.

Chain of Thyroid hormone receptor beta (Homo sapiens) (P10828 whole entry, looked up): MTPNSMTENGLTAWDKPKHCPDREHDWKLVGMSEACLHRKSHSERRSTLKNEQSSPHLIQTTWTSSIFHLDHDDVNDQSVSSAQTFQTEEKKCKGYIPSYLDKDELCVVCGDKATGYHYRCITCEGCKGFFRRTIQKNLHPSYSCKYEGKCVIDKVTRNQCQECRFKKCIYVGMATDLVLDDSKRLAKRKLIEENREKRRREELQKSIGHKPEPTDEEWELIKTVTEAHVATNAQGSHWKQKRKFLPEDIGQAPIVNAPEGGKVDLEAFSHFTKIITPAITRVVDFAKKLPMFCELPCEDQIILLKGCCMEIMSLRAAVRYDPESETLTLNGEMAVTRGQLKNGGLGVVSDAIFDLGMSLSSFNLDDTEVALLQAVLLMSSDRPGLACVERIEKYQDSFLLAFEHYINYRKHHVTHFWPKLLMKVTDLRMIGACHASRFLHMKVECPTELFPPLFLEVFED
Chain of Retinoic acid receptor RXR-alpha (Homo sapiens) (P19793 whole entry, looked up): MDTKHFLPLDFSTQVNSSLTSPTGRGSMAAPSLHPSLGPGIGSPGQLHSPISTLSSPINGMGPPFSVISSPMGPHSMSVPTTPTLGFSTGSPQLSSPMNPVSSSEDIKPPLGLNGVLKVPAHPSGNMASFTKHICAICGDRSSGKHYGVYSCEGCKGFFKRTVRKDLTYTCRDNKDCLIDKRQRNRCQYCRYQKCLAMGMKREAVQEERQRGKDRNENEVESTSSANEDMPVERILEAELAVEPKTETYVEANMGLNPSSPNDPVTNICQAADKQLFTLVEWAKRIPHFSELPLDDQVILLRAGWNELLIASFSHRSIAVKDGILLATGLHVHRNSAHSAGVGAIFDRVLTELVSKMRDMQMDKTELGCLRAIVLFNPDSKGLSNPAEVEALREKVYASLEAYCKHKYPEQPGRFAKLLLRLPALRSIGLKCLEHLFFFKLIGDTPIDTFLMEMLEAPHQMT
Chain of Cytochrome P450 3A4 (Homo sapiens) (P08684 whole entry, looked up): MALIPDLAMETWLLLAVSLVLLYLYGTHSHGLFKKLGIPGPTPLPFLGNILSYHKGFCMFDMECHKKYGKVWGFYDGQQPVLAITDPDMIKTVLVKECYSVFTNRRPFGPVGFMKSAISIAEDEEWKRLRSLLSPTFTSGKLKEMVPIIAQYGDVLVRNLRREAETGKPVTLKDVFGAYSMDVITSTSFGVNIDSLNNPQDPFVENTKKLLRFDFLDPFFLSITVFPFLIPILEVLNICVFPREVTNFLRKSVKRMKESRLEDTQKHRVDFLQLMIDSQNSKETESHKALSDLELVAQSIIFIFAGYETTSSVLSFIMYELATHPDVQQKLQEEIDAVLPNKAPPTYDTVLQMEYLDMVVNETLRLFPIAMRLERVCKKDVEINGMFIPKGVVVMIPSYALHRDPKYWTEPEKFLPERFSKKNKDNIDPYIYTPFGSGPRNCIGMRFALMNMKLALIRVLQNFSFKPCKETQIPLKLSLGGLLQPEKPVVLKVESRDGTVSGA

On to `Cc1cc(Nc2ccc(O)cc2)ccc1N`, for which the Potency in [1] is 7.82 µM (active); in [2], 15.8 µM (active); in assay [3], 31.6 µM (active); in assay [4], 50.1 µM (active); in assay [5], 50.1 µM (active); in assay [6], 50.1 µM (active). Also, the Potency in assay [7] was 31.6 µM (active); in assay [8] it was 50.1 µM (active); in [9], 39.8 µM (active); in assay [10], 39.8 µM (active); in assay [11], 31.6 µM (active); in assay [12], 25.1 µM (active). Moreover, the Potency entry in assay [13] was “inactive”. Moreover, the result in assay [14] was inactive. The max response was 21.4% in [15] and -2.27% in assay [17]. Moreover, the activity change % (negative = inhibition) in assay [16] is -8.81%.

As to `CO[C@H]1/C=C/O[C@@]2(C)Oc3c(C)c(O)c4c(O)c(c5c(c4c3C2=O)NC2(CCN(CC(C)C)CC2)N=5)=NC(=O)/C(C)=C\C=C\[C@H](C)[C@H](O)[C@@H](C)[C@@H](O)[C@@H](C)[C@H](OC(C)=O)[C@@H]1C`, the Potency entry in [18] and in assay [6] was “inactive” each time. Besides, the result in [14] was inactive. Further, the activity change % (negative = inhibition) in [16] was 5.09%. Further, the max response in [17] was 7.05%.

`O=C=Nc1ccc(Cc2ccc(N=C=O)cc2)cc1`: the Potency in assay [1] was > 92 µM. Also, the Potency entry in [3], in [19], in assay [4], in assay [5], in assay [6] and in [7] was “inactive” each time. Moreover, the Potency entry in assay [8], in [9], in assay [10], in assay [11], in [12] and in assay [13] was “inactive” throughout. The result in assay [14] was inactive. For the same molecule, the max response in assay [15] is 9.21% and 0.991%; in [17], 1.83% and 4.61%. Moreover, in assay [16], the activity change % (negative = inhibition) was -3.37% and 10%. Moreover, the activation in assay [20] is 0.0924%.

For the molecule `O=C1OC2(c3cc(Br)c(O)c(Br)c3Oc3c2cc(Br)c(O)c3Br)c2c(Cl)c(Cl)c(Cl)c(Cl)c21`, in [2], the Potency was 20 µM (active). Moreover, the Potency result in assay [19], in assay [5], in [7], in [8], in assay [10] and in assay [12] was “inactive” in each case. Further, the Potency result in [13] was “inactive”. Moreover, the max response in [15] is 7.11%. For the same molecule, the activity change % (negative = inhibition) in assay [16] was 2.12%.

On to `CC/C(=C(\c1ccccc1)c1ccc(OCCN(C)C)cc1)c1ccc(O)cc1`, for which the Potency in assay [1] is 40.8 µM (active).

As for `C/C=C1\C(=O)C[C@H]2[C@@H]3CCC4=CC(=O)CC[C@]4(C)[C@H]3CC[C@]12C`, the Potency result in assay [2] is “inactive”. In addition, the Potency in assay [18] was 25.1 µM (active). In addition, the outcome in [14] was inactive. In [20], the activation is -4.79%.

With `O=C1OC(O)C(C(Cl)Cl)=C1Cl` (configuration not stated), the Potency is 21.3 µM (active) in assay [1]; 20 µM (active) in assay [3]; 31.6 µM (active) in assay [18]; 25.1 µM (active) in assay [4]; 25.1 µM (active) in assay [5]; 25.1 µM (active) in assay [6]. Also, the Potency in assay [7] was 15.8 µM (active); in [8], 25.1 µM (active); in assay [9], 25.1 µM (active); in assay [10], 25.1 µM (active); in assay [11], 15.8 µM (active); in assay [12] it was 12.6 µM (active). In addition, the Potency entry in [2] is “inactive”. Besides, the max response in assay [15] was -25.5%; in assay [17], -3.61%. Besides, the activation in [20] is -0.496%.

In the case of `CCC(C)Nc1ccc(NC(C)CC)cc1` (configuration not stated), the Potency is 3.09 µM (active) in assay [1]; 15.8 µM (active) in [2]; 5.01 µM (active) in [3]; 10 µM (active) in [19]; 6.31 µM (active) in [4]; 5.01 µM (active) in assay [5]. Further, the Potency was 3.98 µM (active) in [6]; 3.16 µM (active) in assay [7]; 5.01 µM (active) in assay [8]; 3.16 µM (active) in assay [9]; 5.01 µM (active) in assay [10]; 2.51 µM (active) in [11]. The values for the Potency in [12], in [13] and in [15] were 2 µM (active), 15.8 µM (active) and 28.2 µM (active), respectively. For the same molecule, the outcome in [14] was inactive.
